Inconclusive results are not listed. Activity calls are given as the source filed them.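 The calls were made as follows, unless noted: active = inhibition above the screen-wide mean plus 3 SD, about 51%; inactive = the rest.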

A short description of assay [1]: rapamycin-like changes in RPL19A-GFP expression – cell-based, S. cerevisiae, multiplex flow cytometry, primary screen (AID 1862; in the data active = percent of DMSO control GFP below about 86%;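 also: lower values mimic rapamycin by blocking the RPL19A rise seen in DMSO cells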). The conditions noted are these: S. cerevisiae RPL19A-GFP strain, flow cytometry fluorescence, 3 h; at 10 µM; stronger effect = lower value.
Assay [2] in a line: TOR pathway GLN3 branch reporter MEP2-GFP changes – S. cerevisiae, multiplex flow cytometry, primary screen (AID 1867;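 active = GFP response, as percent of the DMSO control, above the screen-wide mean plus 3 SD, about 139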;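 also: median GFP channel fluorescence of barcode-gated MEP2-GFP cells measured by flow cytometry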). The conditions noted are these: S. cerevisiae MEP2-GFP strain, 3 h, at 10 µM, stronger effect = higher value, 100% means same as DMSO wells.
Assay [3] in a line: TOR pathway RTG branch CIT2 reporter changes – S. cerevisiae, GFP fusion, multiplex flow cytometry, primary screen (AID 1870;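 active = percent response above a set limit, the screen-wide mean plus 3 SD, cut at about 130% in these data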;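 also: barcoded CIT2-GFP strain pooled with four other GFP strains with rapamycin as positive control; median GFP fluorescence per well over plate mean of DMSO wells so 100% = DMSO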). The following applies: S. cerevisiae CIT2-GFP expression, 3 h, at 10 µM, stronger effect = higher value.
Assay [4] is described as follows: TOR pathway LAP4-GFP level changes – S. cerevisiae, multiplex flow cytometry, primary screen (AID 1873;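 active = GFP signal, as percent of the solvent control, above the screen mean plus 3 SD, about 149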). The following applies: S. cerevisiae LAP4-GFP expression, 3 h, at 10 µM, stronger effect = higher value. In general terms: In flow cytometry, cells or beads pass a laser one at a time.
Assay [5] is described as follows: yeast AGP1-GFP level changes, GLN3 branch – cell-based, multiplex flow cytometry, S. cerevisiae, primary screen (AID 1887;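 active = GFP signal above the screen-wide mean plus 3 SD, that is over about 124.5% of the solvent control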;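 also: AGP1-GFP fusion strain of S. cerevisiae within a five-strain barcoded multiplex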). The conditions noted are these: 3 h, at 10 µM, stronger effect = higher value.
Assay [6] in a line: reduced mouse 2C T cell binding to pMHC/ICAM-1 vesicles – MLPCN validation set, flow cytometry, LFA-1/ICAM-1 modulator project, pilot screen (AID 2523;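 active = response below a set limit, under 55% cells CD8-positive and vesicle-bound, and CD8 cells' 90th-percentile brightness under 279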;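 as to vesicle binding response: mean PE anti-B7-1 fluorescence of CD8+ cells relative to row control; 100% = QL9-loaded vesicles with DMSO vehicle in the same plate row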). The conditions noted are these: 2C mouse CD8+ T cells, at 7 µM, stronger effect = lower value; double positive events: measured here: CD8+/vesicle+ event percentage.
The target in assay [7] is Integrin beta-1 (Homo sapiens) + Integrin alpha-4 (Homo sapiens) (UniProt P13612+P05556). The assay is described as follows: alpha4beta1 integrin LIBS antibody binding reduction – U937 cells, HUTS-21 mAb, flow cytometry, validation set, VLA-4 allosteric modulator project, pilot screen (AID 2674;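 active = inhibition above 50%, about 3 SD of the validation set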;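 also: antibody binding induced by the VLA-4 ligand LDV present at three times its Kd; 0% = LDV ligand with antibody and no compound and 100% = antibody without LDV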). The conditions noted are these: HUTS-21 LIBS mAb binding, at 6.7 µM, stronger effect = higher value, binding induced by LDV ligand.

The nature of assay [8]: calorie-restriction mimetic ROS inhibitors, yeast – validation compound set, pilot screen (AID 2706;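 active = superoxide response below 65% of plate, a cut near 3 SD across the whole screen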;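 also: yeast exposed to compound for one week at 30 degrees C before staining; 100% = mean of all compound wells on the same plate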). The conditions noted are these: S. cerevisiae aging, superoxide DHE fluorescence; at 10 µM; stronger effect = lower value.
The target in assay [9] is Beta-adrenergic receptor kinase 1 (Homo sapiens) (UniProt P25098). In words: GRK2 binders displacing RNA aptamer, biochemical, validation, human GRK2, bead flow cytometry (AID 488806;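 active = aptamer binding inhibition above 30%, about 3 SD of noise from non-fluorescent compounds; inactive = inhibition at or below 30%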). The conditions noted are these: bead-bound GRK2, FAM-aptamer displacement, at 10 µM, stronger effect = higher value.
Assay [10] addresses Beta-2 adrenergic receptor (Homo sapiens) (UniProt P07550). The assay is described as follows: agonist-induced loss of surface beta2AR – cell-based, FAP fluorogen, flow cytometry, validation set, pilot screen (AID 504459;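 active = percent response above 42, roughly 3 SD of non-fluorescent test compounds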;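 also: agonist-driven loss of surface beta2AR via internalization measured by FAP dye flow cytometry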). The following applies: Am2.2-beta2AR cells, at 10 µM, stronger effect = higher value.
Assay [11] has as its target AP-2 complex subunit beta (Homo sapiens) (UniProt P63010). The assay is described as follows: beta-arrestin/AP2 interaction blockers – biochemical, validation set, GST-AP2 beads, flow cytometry, pilot screen (AID 504541;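 active = inhibition above 54%, about 3 SD of non-fluorescent compounds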;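 also: AP2 carries R879A mutation and is captured from E. coli lysate; bead-bound FITC arrestin peptide fluorescence measuring arrestin peptide binding to AP2; 0% = DMSO wells and 100% = excess unlabeled arrestin peptide control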). The conditions noted are these: FITC arrestin peptide, at 10 µM, stronger effect = higher value, AP2 beta2 appendage fragment, R879A mutant.
Assay [12] is described as follows: cytosolic pH regulators acting via V-ATPase – S. cerevisiae, pHLuorin, HTS validation (AID 504600; in the data active = response above about 15%;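 also: plate controls were DMSO for no effect and reference compound for full effect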). The conditions noted are these: V-ATPase proton transport, at 10 µM, stronger effect = higher value.
Assay [13] relates to anti-desmoglein-3 scFv antibody binding to human DSG3. The assay is described as follows: blockers of pathogenic pemphigus antibody–desmoglein-3 binding – biochemical, validation compound set, bead-based, flow cytometry, pilot screen (AID 588368;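 active = binding below the plate cutoff, the plate median minus 3 SD, with a reading above zero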;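 also: signal is the median channel fluorescence of bead-bound GFP antibody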). The following applies: Protein G beads, DSG3-Fc, scFv-GFP binding, at 10 µM, stronger effect = lower value.
Assay [14] can be described thus: Nile Red efflux blockade in pump-expressing yeast – validation compound set, multiplex, phenotypic, pilot screen (AID 588506;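 active = efflux inhibition above 0.42, the validation set average plus 4 SD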;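 also: Nile Red retained in cells so higher fluorescence means more efflux inhibition; 0 = negative control wells and 1 = enniatin B 25 µM full block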). The following applies: S. cerevisiae pump-expressing triplex, Nile Red efflux flow cytometry; at 10 µM; stronger effect = higher value; the pumps come from Candida albicans.
In assay [15] the target is ATP-binding cassette sub-family B member 6 (Homo sapiens) (UniProt Q9NP58). In words: blockers of ABCB6-driven porphyrin uptake – K562-ABCB6 cells, flow cytometry, validation set, pilot screen (AID 588550).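 Also: 0% = DMSO wells and 100% = benzethonium chloride 70 µM positive control.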 The following applies: K562-ABCB6 porphyrin accumulation, 1 h, at 10 µM, stronger effect = higher value.
Assay [16] in a line: AML differentiation inducers, ER-HoxA9 marrow cells – cell-based, GFP/MAC1 double positive, flow cytometry, validation set, primary screen (AID 588685;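 active = differentiation response of at least 50%, scaled between solvent and reference control, from cells with both markers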;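 also: compound exposure lasts four days before antibody staining and flow analysis; 0% = DMSO wells and 100% = 5 µM fulvestrant positive control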). The following applies: stronger effect = higher value, normalized: vehicle 0, fulvestrant 100.

Beta-adrenergic receptor kinase 1 (Homo sapiens), sequence (P25098 whole entry, looked up): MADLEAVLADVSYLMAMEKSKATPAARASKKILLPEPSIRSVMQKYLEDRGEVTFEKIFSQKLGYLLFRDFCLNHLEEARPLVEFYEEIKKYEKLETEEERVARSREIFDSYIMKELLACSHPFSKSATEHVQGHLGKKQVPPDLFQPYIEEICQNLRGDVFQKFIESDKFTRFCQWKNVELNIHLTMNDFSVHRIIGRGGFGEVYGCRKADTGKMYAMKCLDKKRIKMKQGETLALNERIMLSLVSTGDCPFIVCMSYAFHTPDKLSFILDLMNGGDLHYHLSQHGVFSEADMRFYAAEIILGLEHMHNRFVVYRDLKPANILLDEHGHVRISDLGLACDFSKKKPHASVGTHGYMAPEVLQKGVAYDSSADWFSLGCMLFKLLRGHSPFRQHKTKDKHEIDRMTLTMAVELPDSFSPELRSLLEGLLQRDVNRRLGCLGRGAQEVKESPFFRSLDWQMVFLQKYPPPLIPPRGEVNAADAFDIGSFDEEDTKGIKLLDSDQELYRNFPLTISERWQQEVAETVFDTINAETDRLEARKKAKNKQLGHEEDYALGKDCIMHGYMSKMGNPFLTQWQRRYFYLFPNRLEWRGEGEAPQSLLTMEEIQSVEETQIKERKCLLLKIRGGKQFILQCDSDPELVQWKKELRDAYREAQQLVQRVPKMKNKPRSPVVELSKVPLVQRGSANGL
ATP-binding cassette sub-family B member 6 (Homo sapiens), sequence (Q9NP58 whole entry, looked up): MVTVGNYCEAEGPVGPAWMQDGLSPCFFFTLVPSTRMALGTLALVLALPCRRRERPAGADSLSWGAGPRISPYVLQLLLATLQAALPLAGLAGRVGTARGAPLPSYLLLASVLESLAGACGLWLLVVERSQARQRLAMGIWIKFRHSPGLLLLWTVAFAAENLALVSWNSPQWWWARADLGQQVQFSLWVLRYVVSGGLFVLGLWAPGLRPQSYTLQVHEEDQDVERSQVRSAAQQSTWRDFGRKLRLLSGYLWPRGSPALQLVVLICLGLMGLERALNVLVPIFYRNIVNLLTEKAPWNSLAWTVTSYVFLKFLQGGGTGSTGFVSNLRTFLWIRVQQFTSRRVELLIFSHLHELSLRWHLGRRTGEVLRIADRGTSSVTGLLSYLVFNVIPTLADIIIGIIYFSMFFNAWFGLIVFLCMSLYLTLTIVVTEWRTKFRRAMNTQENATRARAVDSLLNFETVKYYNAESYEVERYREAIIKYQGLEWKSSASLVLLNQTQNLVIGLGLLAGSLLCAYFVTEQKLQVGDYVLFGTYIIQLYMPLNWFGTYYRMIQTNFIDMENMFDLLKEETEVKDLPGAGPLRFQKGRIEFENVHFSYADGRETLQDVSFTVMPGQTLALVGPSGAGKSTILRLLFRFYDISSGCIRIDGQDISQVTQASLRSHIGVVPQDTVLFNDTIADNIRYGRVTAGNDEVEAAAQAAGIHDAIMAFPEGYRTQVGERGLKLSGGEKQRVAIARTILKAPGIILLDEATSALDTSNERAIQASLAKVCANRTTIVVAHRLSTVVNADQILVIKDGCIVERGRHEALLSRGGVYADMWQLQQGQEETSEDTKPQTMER
Integrin beta-1 (Homo sapiens) + Integrin alpha-4 (Homo sapiens), sequence (P05556 whole entry, looked up): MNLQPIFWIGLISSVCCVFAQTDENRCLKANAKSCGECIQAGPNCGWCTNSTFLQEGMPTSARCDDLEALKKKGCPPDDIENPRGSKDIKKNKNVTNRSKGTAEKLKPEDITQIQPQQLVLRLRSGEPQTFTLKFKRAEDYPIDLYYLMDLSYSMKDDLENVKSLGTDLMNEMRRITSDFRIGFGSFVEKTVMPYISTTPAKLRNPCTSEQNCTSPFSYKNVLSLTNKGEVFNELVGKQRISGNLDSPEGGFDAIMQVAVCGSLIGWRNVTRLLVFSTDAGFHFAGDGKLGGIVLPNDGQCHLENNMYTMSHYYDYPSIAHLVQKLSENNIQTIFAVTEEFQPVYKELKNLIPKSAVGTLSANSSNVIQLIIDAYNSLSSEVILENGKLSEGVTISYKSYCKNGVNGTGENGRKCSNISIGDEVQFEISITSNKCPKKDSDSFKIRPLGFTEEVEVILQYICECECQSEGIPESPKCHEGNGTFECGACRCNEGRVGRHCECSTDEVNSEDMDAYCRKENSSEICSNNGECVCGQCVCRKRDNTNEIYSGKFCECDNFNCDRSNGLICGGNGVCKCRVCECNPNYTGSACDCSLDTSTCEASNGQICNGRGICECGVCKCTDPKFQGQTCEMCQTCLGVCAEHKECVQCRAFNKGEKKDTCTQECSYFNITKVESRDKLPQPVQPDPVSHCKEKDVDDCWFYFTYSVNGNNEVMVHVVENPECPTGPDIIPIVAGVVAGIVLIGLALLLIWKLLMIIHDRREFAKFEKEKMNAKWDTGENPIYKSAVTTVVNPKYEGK
Integrin beta-1 (Homo sapiens) + Integrin alpha-4 (Homo sapiens), sequence (P13612 whole entry, looked up): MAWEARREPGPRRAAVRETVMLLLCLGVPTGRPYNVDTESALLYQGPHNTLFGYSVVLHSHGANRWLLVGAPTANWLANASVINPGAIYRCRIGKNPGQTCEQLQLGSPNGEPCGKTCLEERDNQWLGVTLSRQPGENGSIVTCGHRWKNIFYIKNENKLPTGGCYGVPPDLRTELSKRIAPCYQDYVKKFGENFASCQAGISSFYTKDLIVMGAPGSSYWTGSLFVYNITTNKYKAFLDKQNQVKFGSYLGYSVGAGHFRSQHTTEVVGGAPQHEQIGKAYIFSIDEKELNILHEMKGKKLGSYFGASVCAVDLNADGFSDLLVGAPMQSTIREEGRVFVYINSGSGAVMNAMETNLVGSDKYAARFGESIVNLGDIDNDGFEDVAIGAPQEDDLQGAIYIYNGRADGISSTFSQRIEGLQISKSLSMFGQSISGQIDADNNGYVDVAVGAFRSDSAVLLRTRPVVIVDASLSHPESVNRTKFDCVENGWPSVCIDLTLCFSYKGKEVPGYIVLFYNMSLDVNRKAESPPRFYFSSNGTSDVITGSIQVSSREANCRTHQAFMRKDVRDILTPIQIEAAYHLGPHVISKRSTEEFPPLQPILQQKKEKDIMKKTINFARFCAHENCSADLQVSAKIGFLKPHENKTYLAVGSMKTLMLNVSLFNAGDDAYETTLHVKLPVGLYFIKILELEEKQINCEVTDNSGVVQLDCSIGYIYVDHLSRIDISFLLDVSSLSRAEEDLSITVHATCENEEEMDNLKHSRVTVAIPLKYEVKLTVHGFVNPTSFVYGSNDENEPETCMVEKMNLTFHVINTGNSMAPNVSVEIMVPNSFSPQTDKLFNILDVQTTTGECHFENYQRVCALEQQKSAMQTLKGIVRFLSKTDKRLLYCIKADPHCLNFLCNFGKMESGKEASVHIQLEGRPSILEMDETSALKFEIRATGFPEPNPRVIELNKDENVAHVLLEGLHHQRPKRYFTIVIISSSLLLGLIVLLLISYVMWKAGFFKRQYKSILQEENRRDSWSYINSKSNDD
AP-2 complex subunit beta (Homo sapiens), sequence (P63010 whole entry, looked up, the tested form may be a part, one chain of several): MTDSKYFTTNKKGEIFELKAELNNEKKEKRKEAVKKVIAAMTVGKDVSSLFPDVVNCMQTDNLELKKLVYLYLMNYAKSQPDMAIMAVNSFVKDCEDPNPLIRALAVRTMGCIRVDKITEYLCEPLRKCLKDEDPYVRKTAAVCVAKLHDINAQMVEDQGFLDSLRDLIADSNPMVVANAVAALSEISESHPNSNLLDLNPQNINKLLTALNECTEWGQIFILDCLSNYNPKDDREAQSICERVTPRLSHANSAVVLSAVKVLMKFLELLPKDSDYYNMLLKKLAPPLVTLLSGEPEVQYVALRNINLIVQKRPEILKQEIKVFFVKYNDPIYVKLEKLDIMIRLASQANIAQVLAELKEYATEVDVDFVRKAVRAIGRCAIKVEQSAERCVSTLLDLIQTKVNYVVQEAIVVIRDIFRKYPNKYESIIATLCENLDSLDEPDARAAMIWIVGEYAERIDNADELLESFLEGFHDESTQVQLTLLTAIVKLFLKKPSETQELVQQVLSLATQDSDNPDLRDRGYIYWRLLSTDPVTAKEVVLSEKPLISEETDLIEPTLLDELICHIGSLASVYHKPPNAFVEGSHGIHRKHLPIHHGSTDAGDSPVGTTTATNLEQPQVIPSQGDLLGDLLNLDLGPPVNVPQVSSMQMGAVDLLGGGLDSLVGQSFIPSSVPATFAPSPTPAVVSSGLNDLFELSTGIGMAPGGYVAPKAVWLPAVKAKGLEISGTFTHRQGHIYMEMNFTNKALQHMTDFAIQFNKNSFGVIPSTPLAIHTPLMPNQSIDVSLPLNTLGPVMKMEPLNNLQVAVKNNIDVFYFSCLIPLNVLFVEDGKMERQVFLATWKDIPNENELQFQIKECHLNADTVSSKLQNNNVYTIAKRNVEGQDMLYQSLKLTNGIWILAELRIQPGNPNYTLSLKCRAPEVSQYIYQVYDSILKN
Beta-2 adrenergic receptor (Homo sapiens), sequence (P07550 whole entry, looked up): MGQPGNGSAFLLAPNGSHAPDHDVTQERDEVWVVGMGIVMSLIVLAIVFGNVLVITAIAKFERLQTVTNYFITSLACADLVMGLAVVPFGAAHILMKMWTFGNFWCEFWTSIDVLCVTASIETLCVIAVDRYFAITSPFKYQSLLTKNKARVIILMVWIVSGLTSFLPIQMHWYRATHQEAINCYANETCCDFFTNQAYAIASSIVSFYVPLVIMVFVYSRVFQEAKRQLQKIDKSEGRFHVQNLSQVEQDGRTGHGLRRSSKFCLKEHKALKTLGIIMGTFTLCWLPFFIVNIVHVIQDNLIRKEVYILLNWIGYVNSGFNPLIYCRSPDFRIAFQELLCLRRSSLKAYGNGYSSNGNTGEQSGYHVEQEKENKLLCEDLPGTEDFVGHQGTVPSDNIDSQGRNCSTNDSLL

Regarding `O=C1CC2(CCCC2)CC(=O)N1CCCCN1CCN(c2ncccn2)CC1`, in assay [1], the percent of DMSO control GFP is 102% (inactive). For the same molecule, the GFP response vs DMSO in assay [2] is 104% (inactive); in assay [4] it was 91.4% (inactive). In addition, in [3], the percent response of DMSO control is 96.6% (inactive). In addition, the GFP response, % of DMSO in [5] is 106% (inactive). In assay [6], this molecule yielded a double positive events of 64.3%. In addition, in [6], the vesicle binding response was 1050% (inactive). For the same molecule, the inhibition in assay [7] was 7.85% (inactive); in assay [11], -0.56% (inactive); in assay [15] it was 9% (inactive). Moreover, the superoxide response (% of plate) in assay [8] is 101% (inactive). In addition, the aptamer binding inhibition in assay [9] was 3% (inactive). Further, the response in [10] is -19.5% (inactive); in assay [12] it was 2.1% (inactive). For the same molecule, the binding (% of control) in [13] is 101% (inactive). The efflux inhibition (fraction of control) in assay [14] was 0.21 (inactive). In [16], the differentiation response is 12% (inactive).

For `CC1CCCC(C)N1NC(=O)c1ccc(Cl)c(S(N)(=O)=O)c1` (stereo not drawn), the percent of DMSO control GFP in [1] is 88% (inactive). Further, the values for the GFP response vs DMSO in [2] and in assay [4] were 126% (inactive) and 85.8% (inactive), respectively. The percent response of DMSO control in assay [3] was 91.3% (inactive). Besides, in [5], the GFP response, % of DMSO is 96.3% (inactive). For the same molecule, in assay [6], the double positive events is 65.1%. Also, the vesicle binding response in assay [6] is 128% (inactive). For the same molecule, the inhibition in assay [7] is -3.24% (inactive); in assay [11] it was -5.07% (inactive); in assay [15], 10% (inactive). Further, the superoxide response (% of plate) in assay [8] is 98.3% (inactive). The aptamer binding inhibition in [9] is 3% (inactive). Further, the figures for the response in [10] and in [12] were -7.28% (inactive) and -0.52% (inactive), respectively. In assay [13], the binding (% of control) was 101% (inactive). The efflux inhibition (fraction of control) in [14] is 0.09 (inactive). In assay [16], the differentiation response was -0.82% (inactive).

For `O=C(O)c1ccccc1C(=O)OCCCCOC(=O)c1ccccc1C(=O)O`, in assay [1], the percent of DMSO control GFP is 104% (inactive). Besides, the results for the GFP response vs DMSO in [2] and in assay [4] were 85.6% (inactive) and 82.2% (inactive), respectively. Besides, in assay [3], the percent response of DMSO control is 105% (inactive). In [5], the GFP response, % of DMSO was 98.6% (inactive). Moreover, in assay [6], the double positive events amounted to 64.9%. For the same molecule, the vesicle binding response in [6] is 1380% (inactive). Further, the figures for the inhibition in [7], in [11] and in assay [15] were -0.45% (inactive), -4.07% (inactive) and 2% (inactive), respectively. In addition, the superoxide response (% of plate) in [8] is 88% (inactive). In addition, in [9], the aptamer binding inhibition was 6% (inactive). Moreover, the values for the response in assay [10] and in assay [12] were -3.48% (inactive) and 1.28% (inactive), respectively. Also, in assay [13], the binding (% of control) was 92.7% (inactive). Besides, the efflux inhibition (fraction of control) in assay [14] is 0.21 (inactive). For the same molecule, in assay [16], the differentiation response was 4.15% (inactive).

Consider `CC1(C)c2ccccc2N2CC(=O)NC21/C=C/c1ccco1` (stereo not drawn), for which the percent of DMSO control GFP in [1] is 101% (inactive). Besides, the GFP response vs DMSO was 113% (inactive) in [2] and 100% (inactive) in assay [4]. Also, the percent response of DMSO control in [3] is 110% (inactive). In addition, the GFP response, % of DMSO in [5] was 96.2% (inactive). The double positive events in [6] stood at 64.1%. Besides, the vesicle binding response in [6] is 87.6% (inactive). In addition, the values for the inhibition in assay [7], in [11] and in assay [15] were -23.9% (inactive), -7.94% (inactive) and -36% (inactive), respectively. Besides, the superoxide response (% of plate) in assay [8] is 109% (inactive). Moreover, the aptamer binding inhibition in assay [9] is 0% (inactive). Further, the response in assay [10] was 5.81% (inactive); in [12], -1.22% (inactive). For the same molecule, the binding (% of control) in [13] was 107% (inactive). The efflux inhibition (fraction of control) in [14] was -0.16 (inactive). In assay [16], the differentiation response is -3.11% (inactive).

As a reminder, the inhibition is the change of the read-out against control, counted positive when it falls.
